Measurements: PubChem BioAssay AID1347055 (National Center for Advancing Translational Sciences (NCATS), 2019)
Screen size: about 54,000 compounds; about 120 (0.22%) were called active. Not shown: some 8% with an inconclusive outcome. This is one part of a sample in which actives are shown more often than they occur. The call rests on the fitted dose curve; in most records, active means well fitted inhibition curve with a large enough effect; inconclusive means small, poorly fitted or top-dose-only effect, or effect the other way; inactive means flat fitted curve, though single readings scatter.

Target: Fumarate hydratase, mitochondrial (Homo sapiens) (UniProt P07954)
Experiment: Identification of activators of human fumarate hydratase by quantitative high-throughput screening; further: the screen sought activators but most active calls are inhibition curves; nearly all actives have a fitted effect of over 45% in size
Settings: FH coupled MDH/diaphorase resazurin fluorescence, 15 min; series mostly up to 79.9 µM; activity change, negative = inhibition: at the top concentration
Text: Fumarate hydratase (FH) is a metabolic enzyme that is part of the Krebs-cycle, and reversibly catalyzes the hydration of fumarate to malate. Mutations of the FH gene have been associated with fumarate hydratase deficiency (FHD), hereditary leiomyomatosis, renal cell cancer (HLRCC), and other diseases. Currently there are no high-quality small molecule probes for studying human fumarate hydratase. To address this, we developed a quantitative high throughput screening (qHTS) FH assay and screened a total of 57,037 compounds in dose-response. While no inhibitors of FH were confirmed, a series of phenyl-pyrrolo-pyrimidine-diones (12 compounds) were identified as activators of human fumarate hydratase. […] The binding of two compounds from the series to human fumarate hydratase was confirmed by microscale thermophoresis. The low hit rate in this screening campaign confirmed that FH is a "tough target" to modulate, and the small molecule activators of human fumarate hydratase reported here may serve as a starting point for further optimization and development into cellular probes of human FH and potential drug candidates.
For primary high-throughput screen, 3 ul of FH solution (containing 13.33nM human fumarate hydratase, 13.33IU/ml malic dehydrogenase, 0.2mM NAD, 0.067mg/ml diaphorase and 0.067mM resazurin in the assay buffer (50 mM Tris pH 8.0, 5 mM MgCl2, 0.01% Brij 3) was dispensed into each well in a black solid bottom 1536-well assay plate (Greiner Bio-One) using a BioRAPTR FRD dispenser (Beckman Coulter, Brea, CA). A 1536-well pintool dispenser outfitted with 20 nl pins (Wako Automation, San Diego, CA) was used to transfer 20 nL of DMSO-solubilized compound (Cherrypick plates) to each 1536-well assay plate. Each compound was screened at five concentrations: 15 nM, 151 nM, 1.5 uM, 15.4 uM, 76.9 uM. Following compound transfer, plates were incubated in room temperature for 10 minutes. 1 uL of substrate solution containing fumaric acid (160 uM) was dispensed via BioRAPTR FRD to initiate the reaction. Plates were immediately transferred to a ViewLux microplate imager (PerkinElmer, Waltham, MA), and any resulting resorufin fluorescence was measured (exitation/emission, 525/598 nm) at 0 and 15 minutes. The exposure time is 1 second. Fluorescence from each well was normalized using enzyme-free and DMSO-treated control wells on each plate, and changes in fluorescence (delta RFU) were calculated using the difference in fluorescent signal for each well at 15 minutes versus 0 minutes.
On the % scale 0 is the no-effect control and ±100 the full control effect.

Fumarate hydratase, mitochondrial (Homo sapiens), sequence (P07954 whole entry, looked up): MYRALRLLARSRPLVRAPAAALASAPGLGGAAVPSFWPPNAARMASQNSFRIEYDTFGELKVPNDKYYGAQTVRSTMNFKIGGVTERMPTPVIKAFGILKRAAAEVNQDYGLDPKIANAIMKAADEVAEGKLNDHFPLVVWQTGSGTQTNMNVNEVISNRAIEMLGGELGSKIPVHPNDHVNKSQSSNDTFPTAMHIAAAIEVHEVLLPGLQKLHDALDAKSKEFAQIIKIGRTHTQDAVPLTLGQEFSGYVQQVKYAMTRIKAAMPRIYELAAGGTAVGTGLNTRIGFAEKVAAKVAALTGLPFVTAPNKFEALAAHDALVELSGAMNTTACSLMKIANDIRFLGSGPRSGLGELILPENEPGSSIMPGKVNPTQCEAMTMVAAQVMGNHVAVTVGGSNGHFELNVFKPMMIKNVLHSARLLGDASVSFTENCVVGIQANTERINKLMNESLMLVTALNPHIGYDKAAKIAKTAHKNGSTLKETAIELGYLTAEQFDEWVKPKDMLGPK

Activity change, negative = inhibition, inactive:
O=C(N[C@H]1CCC[C@H](CO)C1)C1CCN(c2nc3cc(Cl)c(-c4ccc(Cl)cc4)cc3o2)CC1 -10.4%
C=CC(C)(O)CC/C=C(\C)C(=O)OC1C(O)C(CO)OC(OC(=O)C23CCC(C)(C)CC2C2=CCC4C5(C)CCC(OC6OC(COC7OCC(OC(C)=O)C(O)C7OC7OC(COC(C)=O)C(O)C(O)C7OC(C)=O)C(O)C(O)C6OC6OCC(O)C(O)C6O)C(C)(C)C5CCC4(C)C2(C)C(O)C3O)C1OC1OCC(OC2OCC(O)C(OC3OCC(O)C(O)C3O)C2O)C(O)C1O (stereo not drawn) 3.1% [at 13.5 µM]
CCOC(=O)c1c(C)n(S(=O)(=O)c2ccc(C)cc2C)c2ccc(NS(=O)(=O)c3ccc(C)cc3C)cc12 -0.0866%
O=c1[nH]c2ccc(C#CCN3CCC(Cc4ccccc4)CC3)cc2[nH]1 -15.1%
CC(=O)O[C@@H]1c2c3c(cc(O)c2C(=O)O[C@@H]1C)O[C@@]1(C)[C@@H](O)C[C@H]2C(C)(C)C(=O)C=C[C@]2(C)[C@@H]1C3 -6.54% [at 53.3 µM]
C/C=C/C=C/[C@@H]1O[C@](O)([C@H](CC)C(=O)NC/C=C/C=C(\C)[C@@H](OC)[C@@H](C)[C@@H]2O[C@H](/C=C/C=C/C=C(\C)C(=O)c3c(O)ccn(C)c3=O)[C@H](O)[C@@H]2O)[C@H](O)[C@H](O)C1(C)C -9.63% [at 20.6 µM]
CC(O)/C=C/C1(O)C2(C)COC1(C)CC(O)C2 (stereo not drawn) -5.68%
COC(=O)c1cc(NC(=O)c2cnc(SC)nc2-c2ccccc2)cc(C(=O)OC)c1 -19.3%
NC1CCC(Nc2cc(-c3cccc(NCc4cccc(F)c4)n3)c(Cl)cn2)CC1 (stereo not drawn) 0.142%
C[C@@H]1COCCN1c1cc(C2(S(C)(=O)=O)CC2)nc(-c2cccc3[nH]ccc23)n1 -3.26%
CCOc1ccc(-n2nc3ccc(NC(=O)c4ccc(OC)c(Cl)c4)cc3n2)cc1 -6.48%
CSc1ccc(CCNC(=O)c2cc(C)nc3c2c(C)nn3-c2cccc(F)c2)cc1 -4.49%
CCOC(=O)c1ccc(NC(=O)c2c(NCc3cccs3)sc3c2CCCC3)cc1 -9.56%
O=C(CN1C(=O)COc2ccc(S(=O)(=O)N3CCOCC3)cc21)N1CCN(c2cccc(Cl)c2)CC1 -5.4%
O=C(COc1ccc(Cl)cc1)N(Cc1ccco1)Cc1ccco1 -13.3%
CN(Cc1ccccc1)C(=O)CCS(=O)(=O)c1cc(Br)cc2c1N(C(=O)C1CC1)CC2 -0.325%
C=C1CCC2C(C)(C(=O)OC)CCCC2(C)C1CCC1=CCOC1=O (stereo not drawn) -5.08% [at 53.3 µM]
Cc1nc2nc(NCc3cccc(Br)c3)[nH]n2c(=O)c1Cc1ccccc1 -4.21%
COc1ccc(-c2nc(C)c(CCNC(=O)c3ccc(C(F)(F)F)cc3)s2)cc1OC 1.18%
COc1ccc(NC(=O)C(c2ccccc2)N2Cc3ccccc3C2=O)cc1 (stereo not drawn) -21.3%
COC(=O)c1[nH]c(=O)c2ccccc2c1-c1ccc[nH]1 1.76%
CCC1OC(=O)C(C)CC(C)C(=O)/C(C)=C/C(C)C(=O)/C=C/C1(C)O (stereo not drawn) 4.92% [at 53.3 µM]
Cc1cn(CCN2CCN(c3ccccc3-c3cc(C#N)cc(C(=O)NCCCN4CCCC4)c3)CC2)c2ccccc12 -5.7%
C[C@@H]1C[C@@H](O)[C@@]23CO[C@]2(CO)C[C@@H](O)CC3[C@@]12CC(c1ccoc1)OC2=O (stereo partly drawn) -2.44% [at 53.3 µM]
CCC(=O)N[C@@H]1Cc2ccccc2[C@H](c2ccccc2)C1 1.26%
COc1ccc(NC(=O)CCN2CCN(CCO)CC2)cc1 9.05%
C1CCC[C@H]2CCCN3CC[C@@H](CCCCCC[C@@H]4CCCN5CC[C@@H](CC1)O[C@@H]45)O[C@@H]23 -2.71% [at 0.217 µM]
Cc1ccc(NC(=O)C2CCCN2S(=O)(=O)c2cccc3cccnc23)c(C)c1 (stereo not drawn) -1.91%
COc1ccc(Cc2nc3ccc(C(=O)NCc4ccccc4Cl)cc3o2)cc1 -18.8%
COC(=O)C1=CO[C@@H](O[C@@H]2O[C@H](CO)[C@@H](O)[C@H](O)[C@H]2O)[C@H]2[C@@H]1C=C[C@]21C=C([C@H](C)OC(=O)/C=C/c2ccc(O[C@@H]3O[C@H](CO)[C@@H](O)[C@H](O)[C@H]3O)cc2)C(=O)O1 0.414% [at 20.6 µM]
COc1ccc(N2CCN(C(=O)c3c(C)oc4nc(C)nc(N5CCCC5)c34)CC2)cc1 -7.16%
COC(=O)C12C(=O)C(C)=C(O)C1(C)C(C)=CC1C3(CO)CCC(O)C(C)(C)C3CCC12C (stereo not drawn)
CNc1nc(-c2ccc3c(N)n[nH]c3c2)cc(N2CC(C(=O)NC3CCCCC3)CCC2C)n1 (stereo not drawn) 1.2%
CC/C=C\CC1C(=O)C=CC1(CCCCCCCC(=O)O)OC(C)=O (stereo not drawn) -0.917% [at 53.3 µM]
Cc1ccccc1C#Cc1ccc(CCC(=O)O)cc1 -7.53%
COc1ccc(-c2cn3c(C)c(C(=O)Nc4cc(C)cc(C)c4)sc3n2)cc1 -2.84%
CN1CCCC1Cc1c[nH]c2ccc(CCS(=O)(=O)c3ccccc3)cc12 (stereo not drawn) -2.48%
Cc1cc(NC(=O)CC(C)C)cc(-c2nc3ncccc3o2)c1O -0.21%
CCN(CC)C(=O)CSc1nc2ccsc2c(=O)n1Cc1ccccc1Cl -3.5%
Cn1c(=O)c2c(n3c4ccccc4nc13)NC(=O)CC2c1cccc(Cl)c1 (stereo not drawn) -25.1%
CCOc1ccccc1N(C)C(=O)c1cc2c(s1)-c1ccccc1OC2 -21.1%
CC(=O)N1CCCc2cc(S(=O)(=O)N3CCC(C(=O)NCc4ccc(C)cc4)CC3)ccc21 2.25%
O=C(/C=C/c1ccc(O)cc1)OCC1=C[C@@H](O)[C@@H]2C=CO[C@@H](O[C@@H]3O[C@H](CO)[C@@H](O)[C@H](O)[C@H]3O)[C@H]12 -7.41% [at 53.3 µM]
COc1cc(OC)c(NC(=O)c2cc(S(=O)(=O)N3CCCC3)cn2C)cc1Cl -2.25%
O=C(Nc1ccc2nc(SCC(=O)N3CCCc4ccccc43)sc2c1)c1ccc(Cl)cc1 -13.7%
CO[C@H]1C[C@@H]2CC[C@@H](C)[C@@](O)(O2)C(=O)C(=O)N2CCCC[C@H]2C(=O)O[C@H]([C@H](C)C[C@H]2CC[C@@H](OP(C)(C)=O)[C@H](OC)C2)CC(=O)[C@H](C)/C=C(\C)[C@@H](O)[C@@H](OC)C(=O)[C@H](C)C[C@H](C)/C=C/C=C/C=C/1C -2.79% [at 53.3 µM]
O=C(Cn1c(=O)n(Cc2cccs2)c(=O)c2cccnc21)Nc1ccc(F)cc1 -20.5%
COc1ccccc1NC(=O)CSc1oc(-c2ccco2)nc1S(=O)(=O)c1ccc(Br)cc1 -21.2%
C[C@@H]1[C@H](O)[C@@H]2OC(=O)C3=C2[C@H](CCC3)[C@@]12C[C@@H](c1ccoc1)OC2=O 1.74% [at 53.3 µM]
COc1ccc(NC(=O)c2ccc3nc(CCc4ccccc4)oc3c2)c(OC)c1 -4.07%
COc1ccc(Cn2c(=O)n(-c3ccccc3C)c(=O)c3c4c(sc32)CN(C(C)=O)CC4)cc1 -3.96%
O=C(CSc1nccn1C1CCCC1)Nc1cc(C(F)(F)F)ccc1Cl -25.7%
C/C1=C\CC(C)(C)/C=C/C/C(C(=O)O)=C/CC1 -17.8%
